Results filed as inconclusive are left out. Activity calls are given as the source filed them. Rule for the calls, unless noted: active = hit-call score of the fitted dose curve at least 0.9, where 1 is the maximum; inconclusive = response in the unintended direction; inactive = score below 0.9.
Legend:
[1] = Tanguay_ZF_120hpf_TRUN_legacy: (Legacy) Oregon State University Tanguay Lab 120 Hour Post-fertilization zebrafish Assay for Truncated Body (AID 2283655)
Outline: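 Single dechorionated zebrafish embryos received test chemical from 6 hpf in 0.64% DMSO, kept at 28C. At 120 hpf, brightfield inspection noted any truncated body.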

[2] = Tanguay_ZF_120hpf_NC_legacy: (Legacy) Oregon State University Tanguay Lab 120 Hour Post-fertilization zebrafish Assay for Notochord and Tail Malformation (AID 2283656)
Outline: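 Dechorionated 5D zebrafish, 1/well from 6 hpf; static exposure to 120 hpf, 28C, sealed, dark; final DMSO 0.64% v/v. NC scored binary (present/absent); dead embryos not scored. Fit vs DMSO baseline, gain direction.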

[3] = Tanguay_ZF_120hpf_TR_legacy: (Legacy) Oregon State University Tanguay Lab 120 Hour Post-fertilization zebrafish Assay for Touch Response (AID 2283667)
Outline: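 Tropical 5D wild-type zebrafish embryos were exposed statically in sealed, foil-covered plates at 28C until 120 hpf, with 0.64% (vol/vol) final DMSO. Touch response was scored as present or absent; embryos that died were not scored.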

[4] = Tanguay_ZF_120hpf_ActivityScore_legacy: (Legacy) Oregon State University Tanguay Lab 120 Hour Post-fertilization zebrafish Assay Score for Activity (AID 2283742)
Outline: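 Tropical 5D wild-type zebrafish embryos, dechorionated with pronase at 4 hpf, were exposed singly from 6 hpf to 120 hpf statically at 28C in 0.64% DMSO. Malformations and mortality were scored as binary by brightfield, with the activity score combining 18 morphology components.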

SERPINA7 (gene 6906) = assay: CCTE_GLTED_hTBG: CCTE's human Thyroxine-binding Globulin (TBG) Inhibition Assay, Great Lakes Toxicology and Ecology Division (GLTED) Lab (AID 2284343);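 note: active chemicals lower fluorescence versus DMSO baseline by displacing probe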
Outline: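 Cell-free binding assay in which human TBG is incubated with test chemical for 2 hours and displacement of the fluorescent probe ANSA is read at 380 nm excitation/475 nm emission. Activity is fitted against DMSO as the negative control.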

TTR (gene 7276) = assay: CCTE_GLTED_hTTR_0.125uM: CCTE's human Transthyretin (hTTR) Inhibition Assay, with 0.125uM TTR, Great Lakes Toxicology and Ecology Division (GLTED) Lab (AID 2284431; active = hit-call score of the fitted dose curve at least 0.9, where 1 is the maximum; inactive = score below 0.9;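 note: hits lower the fluorescence signal relative to DMSO baseline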)
Outline: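 Activity is defined as decreased ANSA fluorescence (ex 380, em 475) from human transthyretin, 0.125uM, following 2-hour chemical exposure in a cell-free setup, with DMSO as baseline.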

[5] = target: human Beta-secretase (BACE), BACE1 (gene 23621) (UniProt P56817); assay: NVS_ENZ_hBACE: NovaScreen (NVS) Enzymatic Assay for human Beta-secretase (BACE) (AID 2283140);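 note: hits are inhibitors that reduce fluorescent substrate signal versus DMSO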
Sequence of human Beta-secretase (BACE), BACE1 (gene 23621) (P56817 whole entry, looked up): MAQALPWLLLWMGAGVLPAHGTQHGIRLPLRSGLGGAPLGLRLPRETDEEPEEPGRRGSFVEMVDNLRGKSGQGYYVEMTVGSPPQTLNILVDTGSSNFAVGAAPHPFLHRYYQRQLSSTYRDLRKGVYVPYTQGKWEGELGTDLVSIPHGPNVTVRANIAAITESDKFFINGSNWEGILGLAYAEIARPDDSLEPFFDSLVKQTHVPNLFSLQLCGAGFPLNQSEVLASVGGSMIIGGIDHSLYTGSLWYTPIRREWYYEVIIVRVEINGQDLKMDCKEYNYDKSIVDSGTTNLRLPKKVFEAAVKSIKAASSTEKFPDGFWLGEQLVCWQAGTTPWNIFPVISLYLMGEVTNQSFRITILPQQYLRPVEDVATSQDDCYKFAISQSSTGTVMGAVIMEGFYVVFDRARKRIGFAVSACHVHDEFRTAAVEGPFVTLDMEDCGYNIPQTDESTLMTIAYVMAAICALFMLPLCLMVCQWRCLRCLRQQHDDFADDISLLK
Outline: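 Cell-free fluorescence-intensity assay of recombinant BACE1 expressed in SF9 cells, read 1 hour after dosing. Loss of signal indicates reduced protease activity, fitted relative to DMSO negative control. Primary screen at 25 uM in duplicate; actives followed in concentration series.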

[6] = target: human Vascular Endothelial Growth Factor Receptor 1 (VEGFR1), FLT1 (gene 2321) (UniProt P17948); assay: NVS_ENZ_hVEGFR1: NovaScreen (NVS) Enzymatic Assay for human Vascular Endothelial Growth Factor Receptor 1 (VEGFR1) (AID 2283226)
Sequence of human Vascular Endothelial Growth Factor Receptor 1 (VEGFR1), FLT1 (gene 2321) (P17948 whole entry, looked up): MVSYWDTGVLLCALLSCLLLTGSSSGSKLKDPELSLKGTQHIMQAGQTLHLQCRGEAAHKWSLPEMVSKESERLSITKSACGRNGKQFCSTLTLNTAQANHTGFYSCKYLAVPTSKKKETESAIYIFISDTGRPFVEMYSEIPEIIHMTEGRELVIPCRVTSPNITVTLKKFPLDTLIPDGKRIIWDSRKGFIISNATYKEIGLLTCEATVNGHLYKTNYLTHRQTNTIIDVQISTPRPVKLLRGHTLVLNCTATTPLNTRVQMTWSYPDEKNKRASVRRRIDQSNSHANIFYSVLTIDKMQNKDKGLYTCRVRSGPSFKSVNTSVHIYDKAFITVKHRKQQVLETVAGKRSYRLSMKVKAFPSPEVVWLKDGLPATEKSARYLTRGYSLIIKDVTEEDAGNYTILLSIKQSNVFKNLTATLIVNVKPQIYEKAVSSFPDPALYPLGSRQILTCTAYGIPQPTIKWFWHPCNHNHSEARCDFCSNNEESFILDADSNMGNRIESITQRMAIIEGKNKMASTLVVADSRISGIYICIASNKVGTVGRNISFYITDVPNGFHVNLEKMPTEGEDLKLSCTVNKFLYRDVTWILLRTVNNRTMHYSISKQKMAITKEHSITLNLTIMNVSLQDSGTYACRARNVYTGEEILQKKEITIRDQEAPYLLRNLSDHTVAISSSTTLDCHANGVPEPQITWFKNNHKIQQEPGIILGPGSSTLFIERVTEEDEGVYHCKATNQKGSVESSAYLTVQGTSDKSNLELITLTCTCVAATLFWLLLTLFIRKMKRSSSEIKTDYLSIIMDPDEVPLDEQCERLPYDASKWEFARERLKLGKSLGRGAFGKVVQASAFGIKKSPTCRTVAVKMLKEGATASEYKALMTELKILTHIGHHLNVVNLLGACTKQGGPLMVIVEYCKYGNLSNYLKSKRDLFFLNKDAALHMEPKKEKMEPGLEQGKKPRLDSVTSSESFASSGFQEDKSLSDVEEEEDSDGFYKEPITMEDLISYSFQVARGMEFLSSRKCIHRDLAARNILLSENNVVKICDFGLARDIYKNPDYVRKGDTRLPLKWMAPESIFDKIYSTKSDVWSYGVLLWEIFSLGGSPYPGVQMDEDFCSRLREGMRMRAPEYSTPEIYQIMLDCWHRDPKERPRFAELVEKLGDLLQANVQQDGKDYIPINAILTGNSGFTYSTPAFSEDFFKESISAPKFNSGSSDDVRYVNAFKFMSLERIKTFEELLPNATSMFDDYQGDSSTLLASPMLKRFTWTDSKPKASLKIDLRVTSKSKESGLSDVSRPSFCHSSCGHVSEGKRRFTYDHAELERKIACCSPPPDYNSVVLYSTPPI
Outline: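 Cell-free assay of recombinant human VEGFR1 kinase with substrate, measured 1 h after dosing; fluorescence with electrophoretic mobility-shift separation of substrate and product, referenced to DMSO; primary screen at 25 uM in duplicate, actives then run in concentration series.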

[7] = target: Glucocorticoid receptor (Homo sapiens) (UniProt P04150); assay: NVS_NR_hGR: NovaScreen (NVS) Nuclear Receptor Binding Assay for human Glucocorticoid Receptor (GR) (AID 2283363);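 note: activity is loss of specific radioligand binding signal relative to DMSO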
Sequence of Glucocorticoid receptor (Homo sapiens) (P04150 whole entry, looked up): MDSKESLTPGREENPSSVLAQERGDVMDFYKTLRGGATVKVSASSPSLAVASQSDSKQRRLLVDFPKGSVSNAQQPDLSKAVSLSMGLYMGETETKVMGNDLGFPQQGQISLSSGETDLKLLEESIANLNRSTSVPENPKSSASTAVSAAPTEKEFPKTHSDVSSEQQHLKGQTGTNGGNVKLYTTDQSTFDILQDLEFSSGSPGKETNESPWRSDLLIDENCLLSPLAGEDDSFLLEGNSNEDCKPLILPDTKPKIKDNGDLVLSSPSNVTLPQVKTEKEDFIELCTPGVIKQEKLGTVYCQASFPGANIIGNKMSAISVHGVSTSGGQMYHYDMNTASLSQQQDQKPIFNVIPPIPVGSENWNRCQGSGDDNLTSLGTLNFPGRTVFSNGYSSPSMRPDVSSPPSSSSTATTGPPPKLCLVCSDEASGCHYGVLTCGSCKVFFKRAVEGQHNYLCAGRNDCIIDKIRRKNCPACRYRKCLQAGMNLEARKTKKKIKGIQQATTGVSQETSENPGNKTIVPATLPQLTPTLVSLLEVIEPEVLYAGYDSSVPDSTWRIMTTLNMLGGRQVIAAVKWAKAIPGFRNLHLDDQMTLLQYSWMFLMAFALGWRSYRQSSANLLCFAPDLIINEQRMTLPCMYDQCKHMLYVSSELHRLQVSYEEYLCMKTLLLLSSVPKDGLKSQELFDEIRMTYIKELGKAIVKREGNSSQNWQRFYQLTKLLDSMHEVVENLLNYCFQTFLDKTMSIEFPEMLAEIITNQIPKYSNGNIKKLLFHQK
Outline: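 Cell-free radioligand binding with extracted receptor protein, read by filter-based scintillation counting 16 hours after dosing. Loss of specific signal versus DMSO baseline was scored. Primary screen ran in duplicate at 25 uM; actives were followed up in concentration series.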

[8] = STM_H9_OrnCyssISnorm_ratio: Stemina devTOX quickPredict H9 human embryonic stem cell (hESC)-based Assay for Ornithine (ORN):Cystine (CYSS) Ratio (AID 2283714)
Outline: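 Undifferentiated H9 hESCs were exposed to compound for 72h with media and chemical replaced every 24h. Final 24-h conditioned media were deproteinized and analysed by UPLC-HRMS. ORN and CYSS peak areas were normalized to C13 internal standards and the ratio taken versus 0.1% DMSO.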

[9] = STM_H9_NormalizedViability: Cytotoxicity Assessment at 120 hours in the Stemina devTOX quickPredict H9 human embryonic stem cell (hESC)-based Assay (AID 2283784)
Outline: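 Undifferentiated H9 hESCs kept pluripotent were exposed to compound, with media and chemical replaced every 24h. CellTiter-Fluor protease-substrate fluorescence was background-corrected and normalized per plate to the 0.1% DMSO vehicle; signal loss indicates reduced viability.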

[10] = CCTE_Shafer_MEA_acute_AB: CCTE's Alamar Blue Assay for Cytotoxicity in the Neural Acute Assay, Shafer Lab (AID 2284069);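 note: active compounds lower the viability signal compared with DMSO wells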
Outline: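 Cytotoxicity endpoint for acute MEA exposures of primary rat cortical neurons on day 13 or 15. Resazurin reduction is read fluorescently at 544/590 nm, with DMSO as the negative-control baseline.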

[11] = CEETOX_H295R_11DCORT: CeeTox H295R High-throughput Steroidogenesis Assay for 11-Deoxycortisol (11DCORT) (AID 2283432; active = hit-call score of the fitted dose curve at least 0.9, where 1 is the maximum; inactive = score below 0.9); details: actives raise or lower the signal
Outline: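 Steroidogenesis in human H295R cells: 48 h chemical exposure after forskolin priming, 11-deoxycortisol measured by LC-MS/MS.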

[12] = CEETOX_H295R_CORTIC: CeeTox H295R High-throughput Steroidogenesis Assay for Corticosterone (CORTIC) (AID 2283437; active = hit-call score of the fitted dose curve at least 0.9, where 1 is the maximum; inactive = score below 0.9;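 note: corticosterone secreted into medium quantified by mass spectrometry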); details: actives raise or lower the signal
Outline: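 H295R cells were prestimulated 48 h with 10 uM forskolin, then exposed 48 h to test chemical in 0.1% DMSO. Medium corticosterone was MTBE-extracted and quantified by HPLC-MS/MS; bidirectional fit versus DMSO baseline.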

[13] = CEETOX_H295R_CORTISOL: CeeTox H295R High-throughput Steroidogenesis Assay for Cortisol (AID 2283438; active = hit-call score of the fitted dose curve at least 0.9, where 1 is the maximum; inactive = score below 0.9;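 note: cortisol secreted into medium quantified by LC-MS/MS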); details: actives raise or lower the signal
Outline: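 H295R human adrenal cells were prestimulated 48 h with 10 uM forskolin, then exposed 48 h to test chemical (0.1% DMSO final). Medium cortisol was quantified by HPLC-MS/MS after MTBE extraction; bidirectional fitting relative to DMSO baseline.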

[14] = CEETOX_H295R_DOC: CeeTox H295R High-throughput Steroidogenesis Assay for DOC (AID 2283439; active = hit-call score of the fitted dose curve at least 0.9, where 1 is the maximum; inactive = score below 0.9); details: actives raise or lower the signal
Outline: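 H295R adrenal cells prestimulated 48 h with 10 uM forskolin, then exposed 48 h to test chemical (0.1% DMSO final). Medium 11-deoxycorticosterone extracted with MTBE, quantified by HPLC-MS/MS; bidirectional fit versus DMSO baseline; MTT viability in same wells.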

[15] = target: human CYP2C8, CYP2C8 (gene 1558) (UniProt P10632); assay: NVS_ADME_hCYP2C8: NovaScreen (NVS) CYP450-related Enzyme Activity (ADME) Assay for human CYP2C8 (AID 2283104; active = hit-call score of the fitted dose curve at least 0.9, where 1 is the maximum; inactive = score below 0.9)
Sequence of human CYP2C8, CYP2C8 (gene 1558) (P10632 whole entry, looked up): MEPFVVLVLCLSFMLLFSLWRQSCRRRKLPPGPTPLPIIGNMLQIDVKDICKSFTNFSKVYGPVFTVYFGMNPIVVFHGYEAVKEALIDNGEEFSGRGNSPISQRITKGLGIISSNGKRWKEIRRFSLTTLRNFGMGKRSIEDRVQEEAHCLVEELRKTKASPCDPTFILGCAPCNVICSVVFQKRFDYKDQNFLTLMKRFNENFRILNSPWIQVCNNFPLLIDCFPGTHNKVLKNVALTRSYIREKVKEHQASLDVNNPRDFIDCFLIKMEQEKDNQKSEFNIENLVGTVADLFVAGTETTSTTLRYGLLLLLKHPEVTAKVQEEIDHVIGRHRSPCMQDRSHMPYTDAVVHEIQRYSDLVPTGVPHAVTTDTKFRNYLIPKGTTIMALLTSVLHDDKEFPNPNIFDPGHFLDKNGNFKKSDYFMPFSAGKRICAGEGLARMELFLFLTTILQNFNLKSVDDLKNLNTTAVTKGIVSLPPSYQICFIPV
Outline: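 Recombinant human CYP2C8 with fluorogenic substrate, 0.5 h, fluorescence intensity; signal loss fitted versus acetonitrile. Screened in duplicate at 10 uM, then actives run in concentration-response up to 20 uM.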

[16] = target: rat Adenylate Cyclase, Forskolin Stimulated, Adcy5 (gene 64532) (UniProt Q04400); assay: NVS_ENZ_rACFSKBinding: NovaScreen (NVS) Enzymatic Assay for rat Adenylate Cyclase, Forskolin Stimulated (AID 2283232)
Outline: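 Rat forebrain membrane preparation, cell-free, read 1 h after dosing by filter-based scintillation counting. Primary screen in duplicate at 25 uM; actives (e.g. ≥30% inhibition) rerun in concentration-response up to 50 uM; fit versus DMSO.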

[17] = target: Voltage-dependent N-type calcium channel subunit alpha-1B (Rattus norvegicus) (UniProt Q02294); assay: NVS_IC_rCaChN: NovaScreen (NVS) Ion Channel Assay for rat Calcium Channel, Type N (CaChN) (AID 2283317)
[18] = target: human Ephrin type-B Receptor 2 (EphB2), EPHB2 (gene 2048) (UniProt P29323); assay: NVS_ENZ_hEphB2: NovaScreen (NVS) Enzymatic Assay for human Ephrin type-B Receptor 2 (EphB2) (AID 2283156)
Sequence of human Ephrin type-B Receptor 2 (EphB2), EPHB2 (gene 2048) (P29323 whole entry, looked up): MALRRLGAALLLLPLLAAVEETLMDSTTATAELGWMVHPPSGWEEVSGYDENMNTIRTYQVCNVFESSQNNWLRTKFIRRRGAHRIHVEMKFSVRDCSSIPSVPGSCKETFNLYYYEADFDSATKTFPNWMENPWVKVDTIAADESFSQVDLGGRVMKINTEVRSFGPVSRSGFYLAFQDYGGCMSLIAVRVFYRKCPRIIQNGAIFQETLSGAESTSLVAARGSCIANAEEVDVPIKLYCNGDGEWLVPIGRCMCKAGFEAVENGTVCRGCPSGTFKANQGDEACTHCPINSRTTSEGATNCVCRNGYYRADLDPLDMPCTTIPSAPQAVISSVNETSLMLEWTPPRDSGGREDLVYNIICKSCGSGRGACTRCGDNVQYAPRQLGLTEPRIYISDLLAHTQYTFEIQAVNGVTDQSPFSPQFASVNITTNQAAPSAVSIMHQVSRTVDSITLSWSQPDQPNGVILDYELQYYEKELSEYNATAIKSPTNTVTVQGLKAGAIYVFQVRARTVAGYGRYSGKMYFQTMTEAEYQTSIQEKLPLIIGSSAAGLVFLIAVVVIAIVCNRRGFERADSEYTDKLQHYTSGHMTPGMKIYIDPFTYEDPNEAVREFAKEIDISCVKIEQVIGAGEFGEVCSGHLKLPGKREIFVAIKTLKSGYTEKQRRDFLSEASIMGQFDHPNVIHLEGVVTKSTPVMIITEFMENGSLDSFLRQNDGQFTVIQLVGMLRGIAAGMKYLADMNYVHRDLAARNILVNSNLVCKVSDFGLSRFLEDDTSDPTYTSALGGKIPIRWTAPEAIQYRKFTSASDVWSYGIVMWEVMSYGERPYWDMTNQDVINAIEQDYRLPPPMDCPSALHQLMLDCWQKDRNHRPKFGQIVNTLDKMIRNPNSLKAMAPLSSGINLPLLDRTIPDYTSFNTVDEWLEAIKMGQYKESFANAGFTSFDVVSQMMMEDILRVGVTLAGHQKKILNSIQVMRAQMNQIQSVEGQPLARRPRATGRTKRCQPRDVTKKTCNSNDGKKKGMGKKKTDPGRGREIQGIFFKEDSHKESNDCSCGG
Outline: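 Recombinant kinase with fluorescent substrate, product separated by electrophoretic mobility shift, read 1 h after dosing. Duplicate 25 uM screen, then singleton concentration-response to 50 uM max; loss of signal versus DMSO.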

Question: What does the source list for `O=[N+]([O-])c1ccc(Cl)cc1`?
Answer: outcome [1]: inactive; outcome [2]: inactive; outcome [3]: inactive; outcome [4]: inactive

Question: What does the source list for `CCOC(=O)COc1ccc(Cl)cc1Cl`?
Answer: AC50 (SERPINA7 (gene 6906)): 24.6 µM (active); AC50 (TTR (gene 7276)): 19.4 µM (active)

Question: For `O=c1c2ccccc2c(=O)c2c1cc(Cl)c1[nH]c3c([nH]c12)c(Cl)cc1c(=O)c2ccccc2c(=O)c13`, which AC50 [5] is on record?
Answer: 12.4 µM (active)

Question: What about the AC50 [6] of the same compound?
Answer: 0.732 µM (active)

Question: What about the AC50 [7] of the same compound?
Answer: 12.9 µM (active)

Question: What about the AC50 [8] of the same compound?
Answer: 10 µM (active)

Question: And the outcome [9]?
Answer: inactive

Question: What about the outcome [10] of the same compound?
Answer: inactive

Question: With `C=CC(=O)OCCO` as the compound, how does the outcome [11] read?
Answer: inactive

Question: And the outcome [12]?
Answer: inactive

Question: What about the outcome [13] of the same compound?
Answer: inactive

Question: What about the outcome [14] of the same compound?
Answer: inactive

Question: For `N#CSCSc1nc2ccccc2s1`, which AC50 [15] is on record?
Answer: 4.46 µM (active)

Question: And the AC50 [16]?
Answer: 25 µM (active)

Question: With `COC(=O)CSc1cc(N=c2sc(=O)n3n2CCCC3)c(F)cc1Cl` as the compound, how does the outcome [17] read?
Answer: inactive

Question: With `CC(C)(c1ccc(O)cc1)c1ccc(O)cc1` as the compound, how does the outcome [18] read?
Answer: inactive

From PubChem BioAssay (EPA / NIEHS)
